Source: PubChem
TSHR antag = Antagonists of the Thyroid Stimulating Hormone Receptor: HTS campaign | 0.2% of 330,000 active | activity change, negative = inhibition, % at 11.5 µM | Thyrotropin receptor (Homo sapiens), P16473 | TSHR-expressing cells, TSH-stimulated cAMP HTRF, 2 h; stronger effect = lower value;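 active means activity change below a set negative limit, meaning inhibition stronger than a set level, cut at about -70% in these data; inconclusive means activity change between two set negative limits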; further: on the % scale 0 is the no-effect control and ±100 the full control effect
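Freshly harvested TSHR cells receive pin-tooled compound, then EC80 TSH at 4nM final. After 2 hours at 37 deg C, antibody in lysis buffer and cAMP-d2 are added; 30 minutes at ambient temperature precede the HTRF read.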
Rango release inh = qHTS Assay for Inhibitors of RanGTP induced Rango (Ran-regulated importin-beta cargo) - Importin beta complex dissociation; Biochemical FRET Rango-importin beta, RanGTP-induced dissociation; Snurportin-1 (Homo sapiens) + GTP-binding nuclear protein Ran (Homo sapiens) + Importin …; AID 540253, 2011; 0.071% of 340,000 active; Potency, µM (highest dose often 46.1 µM), for inactives: at the top dose activity change, negative = inhibition; further: potency means the concentration at half of the fitted maximal effect; % of control where 0% means no effect; nearly all actives have a fitted effect of over 45% in size
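Two FRET readings bracket the reaction: one 5 min after compound meets Rango–importin beta, another 45 min after RanGTP-RCC1 (0.6 uM Ran, 0.2 uM RCC1, 2 mM GTP) is added. Only the second defines inhibition.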
p53 reactivator = qHTS assay for re-activators of p53 using a Luc reporter. Potency, µM (series often up to 92.2 µM), without a hit: at the highest dose activity change, positive = activation, most hits filed as activators. H1299 p53-A138V BP100-luciferase reporter, luminescence, 24 h. 0.063% of 320,000 active. AID 504706, 2011; active means well fitted activation curve with a large enough effect; inconclusive means small, poorly fitted or top-dose-only effect; inactive means no such curve, though single readings can be large or run the other way; further: potency means the concentration at half of the fitted maximal effect; % of control where 0% means no effect; nearly all actives have a fitted effect of over 45% in size
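H1299 (p53-null), stable ts p53-A138V + BP100-Luc; 1000 cells/well, Opti-MEM/10% FBS; cpd 4 pt, 1:5; 24 h, 37 deg C, 5% CO2; detection reagent 10 min RT; luminescence.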
Rango-impB inh = qHTS Assay for Inhibitors of Rango (Ran-regulated importin-beta cargo) - Importin beta complex formation; Importin subunit beta-1 (Homo sapiens), Q14974; Rango CFP/YFP FRET sensor + importin beta, 45 min; Potency, µM (series often up to 92.2 µM), without a hit: at the top dose inhibition of complex formation; 0.031% of 340,000 active;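 further: potency means the concentration at half of the fitted maximal effect; 0% = DMSO wells and 100% = buffer wells lacking importin beta; nearly all actives have a fitted effect of over 15% in size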
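Inhibition scored from the CFP 486 nm/YFP 530 nm FRET ratio 45 min after adding 0.125 microM importin beta to 50 nM Rango biosensor preincubated 5 min with compound (room temperature, PBS with DTT, Tween-20, BSA). No-importin wells as positive control.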
Akt phos inh = HTS Assay for Inhibitors of Akt Phophorylation: Primary Screen; activity change, % for hits at 50 µM; Neuro2A IGF-stimulated pAkt S473 HTRF, 20 min; stronger effect = lower value; 0.32% of 360,000 active; in the data active means activity change below about -80%; inconclusive means mostly about -51% to -80%; further: on the % scale 0 is the no-effect control and ±100 the full control effect
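Neuro2A cells in DMEM with 0.5% FBS, overnight at 37 deg C, given compound at single 50 µM final, then IGF (6 nM final) for 20 min at 37 deg C. Lysed; phospho-Akt Ser473 by HTRF after 24 h, 665/615 ratio.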
Starred values were filed as active, the others as inactive; i = inactive; ? = inconclusive; / = not tested or not shown. Compounds with a hit are over-represented: about 0.62% of the library has one in this group of screens. Unless noted, the call rests on the fitted dose curve.

SMILES	TSHR antag	Rango release inh	p53 reactivator	Rango-impB inh	Akt phos inh
CCN(CC(=O)Nc1ccccc1C(F)(F)F)C(=O)c1oc2ccc(OC)cc2c1C	-6.7	-17.9%	9.7%	-2.5%	i
Cc1ccccc1NC(=O)CSc1nnc(-c2ccccc2)n1-c1ccccc1	5.3	-2.0%	-7.6%	0.3%	-98.1%*
COc1cc(NC(=O)CN2C(=O)NC(C)(c3ccc4ccccc4c3)C2=O)c(C)cc1[N+](=O)[O-] (configuration not stated)	12.6	1.8%	-12.8%	-1.4%	i
CCOc1ccccc1N1CC(C(=O)Nc2nccs2)CC1=O (configuration not stated)	-8.3	12.8%	2.3%	0.4%	-123.6%*
CCOc1ccc(S(=O)(=O)N2CCC(C(=O)NCCN3CCOCC3)CC2)cc1C	3.0	-3.4%	-3.9%	-3.1%	i
CC(C)c1ccc(-c2c(C#N)c(N)nc(SCC(=O)N3CCCCC3)c2C#N)cc1	1.3	6.2%	-0.2%	1.7%	i
CCOC(=O)C1=C(COC(=O)C(C)(C)Oc2ccc(Cl)cc2)NC(=O)NC1C (configuration not stated)	-4.4	14.9%	5.7%	0.7%	i
CCOC(=O)c1c(NC(=O)CSc2nnc(-c3ccc(OC)cc3)o2)sc2c1CCC2	/	-4.6%	/	-1.9%	i
COc1ccccc1N(CC(=O)N1CCCC1)S(=O)(=O)c1cc([N+](=O)[O-])ccc1Cl	17.4	4.3%	0.0%	-2.9%	i
COc1cccc(NC(=O)c2oc3ccccc3c2NC(=O)c2ccc3c(c2)OCO3)c1	-9.8	-20.0%	10.3%	4.3%	i
Cc1cc(C)n2cc(CSc3ncccc3C(=O)O)nc2n1	10.5	-11.2%	-2.1%	-2.6%	-111.4%*
O=C(CSC1=NCCS1)N1CCN(c2ccccc2)CC1	11.0	7.8%	35.5µM*	-1.8%	i
CC(C)(C)C(=O)NCCN1CCN(C(=O)C(C)(C)C)CC1	0.8	-3.2%	13.8%	0.6%	i
O=C(Nc1ccc2c(c1)CCC2)c1ccc(Br)o1	-3.7	16.7%	16.4%	9.4%	-113.7%*
O=C(OCCOCCN=C1NS(=O)(=O)c2ccccc21)c1ccncc1	2.1	-9.9%	-4.5%	0.3%	-106.7%*
COc1cccc(C(=O)N2CCN(C(=O)c3cccs3)CC2)c1OC	25.3	-3.5%	-3.9%	1.8%	-111.8%*
Cc1nc(Cc2nnc(SCC(=O)N3CC(=O)Nc4ccccc43)o2)cs1	0.4	-13.0%	6.9%	-0.1%	i
CCCn1c(CN2CCN(C)CC2)nc2ccccc21	/	-1.4%	-0.6%	0.1%	i
Cc1ccc(C)c(OCCn2cc(/C=C(\C#N)C(=O)NCc3ccco3)c3ccccc32)c1	2.4	4.11µM*	-3.8%	?	i
O=c1[nH]c(=O)n([C@H]2C[C@@H](O)[C@@H](CO)O2)cc1C=CBr	-6.1	/	/	/	/
CCCCc1nnc(NC(=O)Cc2ccc(OC)c(S(=O)(=O)N3CCOCC3)c2)s1	-7.8	-7.8%	-2.0%	2.4%	i
Cc1ccc(C)c(Nc2c([N+](=O)[O-])c(=O)oc3ccccc23)c1	-9.0	0.9%	-4.9%	2.8%	i
CCCCn1c(SCC(=O)Nc2cc(C)on2)nc2ccccc2c1=O	29.1	17.9%	14.9%	5.6%	-105.5%*
O=C(O)c1cccc(-n2cccc2/C=C2/NC(=O)N(c3ccc(Cl)cc3)C2=O)c1	10.4	16.4µM*	7.7%	?	i
CC(C)(C)n1ncc2c(=O)n(CC(=O)OCc3ccccc3)cnc21	2.3	7.8%	-17.3%	0.8%	i
Cc1nn(-c2ccccc2)c(Cl)c1/C=C1\SC(=S)NC1=O	-79.0*	0.5%	10.3%	2.3%	i
O=C(Nc1nccs1)c1cccc(N2C(=O)c3cccc4c([N+](=O)[O-])ccc(c34)C2=O)c1	-8.3	?	1.1%	?	-109.1%*
